PubChem BioAssay (EPA / NIEHS)
Inconclusive results are not listed. Activity calls are given as the source filed them. Rule for the calls, unless noted: active = hit-call score of the fitted dose curve at least 0.9, where 1 is the maximum; inconclusive = response in the unintended direction; inactive = score below 0.9.

Experiments:
[1] = TOX21_p53_BLA_p2_viability: Viability Assessment in the Tox21 HCT-116 p53 Agonism Beta-lactamase Assay, Phase 2 (AID 2283591);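 note: compound exposure lasted 16 h at 37 °C; actives lower the ATP signal meaning cytotoxicity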
Summary of the method: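 HCT-116 p53-bla cells (4000/well) rested 5 h at 37C, then received compounds in DMSO (217-fold dilution) for 16 h at 37C, 5% CO2. After the CCF4 read, CellTiter-Glo was added; ATP luminescence was read after 30 min at room temperature.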

[2] = target: Cellular tumor antigen p53 (Homo sapiens) (UniProt P04637); assay: TOX21_p53_BLA_p2_ratio: Tox21 HCT-116 p53 Agonism Beta-lactamase Assay, Ratio, Phase 2 (AID 2283592)
Cellular tumor antigen p53 (Homo sapiens), sequence (P04637 whole entry, looked up): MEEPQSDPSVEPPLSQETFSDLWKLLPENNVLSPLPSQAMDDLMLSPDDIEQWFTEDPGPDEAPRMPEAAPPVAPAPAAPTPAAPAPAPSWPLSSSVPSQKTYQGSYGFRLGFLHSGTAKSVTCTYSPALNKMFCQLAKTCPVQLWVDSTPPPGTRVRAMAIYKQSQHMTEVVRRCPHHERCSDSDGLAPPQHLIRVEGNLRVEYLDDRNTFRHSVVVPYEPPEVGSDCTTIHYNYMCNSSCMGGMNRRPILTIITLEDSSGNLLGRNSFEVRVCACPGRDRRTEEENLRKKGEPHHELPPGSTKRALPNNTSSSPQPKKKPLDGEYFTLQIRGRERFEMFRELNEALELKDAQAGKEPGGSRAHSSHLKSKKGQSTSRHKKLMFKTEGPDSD
Summary of the method: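 Human colon HCT116 cells with an inducible p53 beta-lactamase reporter are exposed to test chemicals for 16 h at 37C. Reporter induction is read as the 460/530 nm emission ratio after CCF4-AM loading, normalized to DMSO.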

[3] = TOX21_p53_BLA_p3_viability: Viability Assessment in the Tox21 HCT-116 p53 Agonism Beta-lactamase Assay, Phase 3 (AID 2283593)
Summary of the method: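 HCT-116 cells (4000/well) rested 5 h at 37C, then got DMSO compounds by pin tool (217-fold dilution) for 16 h at 37C, 5% CO2. After the bla read, CellTiter-Glo was added and luminescence read at 30 min, room temperature.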

[4] = target: Cellular tumor antigen p53 (Homo sapiens) (UniProt P04637); assay: TOX21_p53_BLA_p3_ratio: Tox21 HCT-116 p53 Agonism Beta-lactamase Assay, Ratio, Phase 3 (AID 2283596)
Summary of the method: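 HCT116 p53-bla cells (4000/well) given compound in DMSO (217-fold dilution) after 5 h, incubated 16 h at 37C. CCF4-AM substrate 2 h at room temperature; 460/530 nm emission ratio, gain fitted against DMSO.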

[5] = TOX21_p53_BLA_p4_viability: Viability Assessment in the Tox21 HCT-116 p53 Agonism Beta-lactamase Assay, Phase 4 (AID 2283597);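 note: hits lower the luminescence signal meaning cytotoxicity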
Summary of the method: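 Luminescent ATP readout (CellTiter-Glo, 30 min, room temperature) in the same wells as the p53 bla ratio. HCT116 cells were treated for 16 h at 37C with DMSO-dissolved compounds.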

[6] = target: Cellular tumor antigen p53 (Homo sapiens) (UniProt P04637); assay: TOX21_p53_BLA_p5_ratio: Tox21 HCT-116 p53 Agonism Beta-lactamase Assay, Ratio, Phase 5 (AID 2283599)
Summary of the method: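 HCT-116 cells carrying a p53-inducible beta-lactamase reporter were seeded at 4000 cells/well and dosed after 5 h with compound in DMSO (217-fold dilution). After 16 h at 37C, CCF4-AM substrate was added for 2 h, and the 460/530 nm emission ratio was scored as gain-of-signal versus DMSO.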

[7] = TOX21_p53_BLA_p5_viability: Viability Assessment in the Tox21 HCT-116 p53 Agonism Beta-lactamase Assay, Phase 5 (AID 2283600)
Summary of the method: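 Seeded cells (4000/well) settle 5 h before compound addition. Plates then incubate 16 h at 37C, receive FRET substrate for 2 h, and finally CellTiter-Glo, with luminescence measured after a 30 min room-temperature incubation.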

[8] = target: Cellular tumor antigen p53 (Homo sapiens) (UniProt P04637); assay: TOX21_p53_BLA_p4_ratio: Tox21 HCT-116 p53 Agonism Beta-lactamase Assay, Ratio, Phase 4 (AID 2283601)
Summary of the method: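 HCT116 cells carrying an inducible beta-lactamase reporter were plated at 4000 cells/well, rested 5 h, then exposed to compounds in DMSO (217-fold dilution) for 16 h at 37C. CCF4-AM substrate was loaded 2 h at room temperature; 460/530 nm emission ratio scored gain-of-signal versus DMSO.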

[9] = target: PGR (gene 5241) (UniProt P06401); assay: TOX21_PR_BLA_Followup_Antagonist_ratio: Tox21 HEK293 Progesterone Receptor (PR) Antagonism Beta-lactamase Follow-Up Assay, Ratio (AID 2283934)
PGR (gene 5241), sequence (P06401 whole entry, looked up): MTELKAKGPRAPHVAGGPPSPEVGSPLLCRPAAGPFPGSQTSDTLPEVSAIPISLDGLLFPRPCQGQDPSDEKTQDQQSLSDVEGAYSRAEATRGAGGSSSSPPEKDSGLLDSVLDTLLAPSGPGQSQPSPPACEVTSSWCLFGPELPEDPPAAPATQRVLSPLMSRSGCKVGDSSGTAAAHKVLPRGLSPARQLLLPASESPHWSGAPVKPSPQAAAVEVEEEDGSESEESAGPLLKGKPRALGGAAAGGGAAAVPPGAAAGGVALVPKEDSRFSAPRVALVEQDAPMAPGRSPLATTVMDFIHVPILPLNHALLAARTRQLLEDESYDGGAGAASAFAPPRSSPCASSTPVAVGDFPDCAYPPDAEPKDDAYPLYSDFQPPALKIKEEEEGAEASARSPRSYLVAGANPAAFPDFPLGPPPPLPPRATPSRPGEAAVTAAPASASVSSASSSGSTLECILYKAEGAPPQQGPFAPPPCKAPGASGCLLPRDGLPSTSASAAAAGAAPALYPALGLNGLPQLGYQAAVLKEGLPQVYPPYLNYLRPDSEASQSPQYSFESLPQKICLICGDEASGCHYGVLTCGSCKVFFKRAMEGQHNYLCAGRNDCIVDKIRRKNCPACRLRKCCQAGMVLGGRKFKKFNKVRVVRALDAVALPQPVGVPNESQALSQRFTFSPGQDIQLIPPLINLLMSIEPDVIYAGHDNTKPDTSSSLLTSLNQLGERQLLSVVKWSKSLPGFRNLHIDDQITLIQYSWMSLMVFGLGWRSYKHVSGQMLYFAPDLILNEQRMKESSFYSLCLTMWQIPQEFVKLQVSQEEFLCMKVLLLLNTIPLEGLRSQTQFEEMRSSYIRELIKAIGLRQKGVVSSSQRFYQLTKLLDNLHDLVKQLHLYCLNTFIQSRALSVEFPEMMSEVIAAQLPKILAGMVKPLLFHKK
Summary of the method: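 PR-UAS-bla HEK293T cells, 3,000/well in 2% charcoal-stripped FBS, given compound plus 1nM R5020 agonist for 16 hr at 37C. Beta-lactamase FRET substrate 2 hours, ratio cleaved/uncleaved fluorescence; viability by CellTiter-Glo in same wells.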

[10] = TOX21_PR_BLA_Followup_Antagonist_viability: Viability Assessment in the Tox21 HEK293 Progesterone Receptor (PR) Antagonism Beta-lactamase Follow-Up Assay (AID 2283936);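 note: hits lower the luminescence signal meaning cytotoxicity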
Summary of the method: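 PR-UAS-bla HEK293T cells (3,000/well, 2% charcoal-stripped FBS) given compound plus R5020 agonist, 16 h at 37C. CellTiter-Glo added after bla read, 30 min at room temperature; luminescence loss indicates cytotoxicity.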

[11] = TOX21_PR_LUC_Followup_Antagonist_viability: Viability Assessment in the Tox21 HEK293 Progesterone Receptor (PR) Antagonism Luciferase Follow-Up Assay (AID 2283940)
Summary of the method: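 HEK293-PR-A-luc cells kept in charcoal-stripped FBS medium were plated 5 h before compound addition, then exposed 16 h at 37C; viability read as cellular ATP by luciferase luminescence, loss of signal indicating cytotoxicity.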

[12] = TOX21_PR_LUC_Followup_Agonist_viability: Viability Assessment in the Tox21 HEK293 Progesterone Receptor (PR) Agonism Luciferase Follow-Up Assay (AID 2283941);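 note: loss of signal means cytotoxicity so actives lower viability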
Summary of the method: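 HEK293-PR-A-luc cells, kept in 10% charcoal-stripped FBS medium, were treated with compounds for 16 h at 37C. Viability read as cellular ATP by luciferase-coupled luminescence; loss of signal indicates cytotoxicity.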

[13] = tested on: Thyroperoxidase (TPO), gene 54314; assay: CCTE_Simmons_AUR_rTPO: CCTE's Amplex UltraRed Assay for Thyroperoxidase (TPO) Inhibition, Simmons Lab (AID 2283662);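 note: potency for loss of signal meaning inhibition of peroxidase activity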
Summary of the method: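 Endpoint is decreased Amplex UltraRed fluorescence after a 30-min, 37C reaction of rat thyroid microsomes with 300 uM H2O2. Eight test concentrations (5 nM–87.5 uM final) in 0.5% DMSO, three biological replicates each.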

[14] = CCTE_Simmons_CellTiterGLO_HEK293T: Viability Assessment in CCTE's Assays for Thyroperoxidase (TPO) Inhibition, Simmons Lab (AID 2283665);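 note: cells exposed to compound for 24 h before readout; actives reduce ATP signal below DMSO vehicle meaning cytotoxicity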
Summary of the method: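 HEK293T cells in DMEM with 1% FBS, dosed 24 h at 37C with 8 concentrations, 5 nM–87.5 uM final, 0.5% DMSO. ATP measured by CellTiter Glo luminescence; loss of signal vs DMSO, three biological replicates.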

[15] = tested on: Brachyury (BRA) Protein Expression, Deisenroth Lab, TBXT (gene 6862); assay: CCTE_Deisenroth_DEVTOX-GLR_legacy_Bra: (Legacy) CCTE's DevTox GLR-Endo Assay Evaluation of Brachyury (BRA) Protein Expression, Deisenroth Lab (AID 2284329; active = hit-call score of the fitted dose curve at least 0.9, where 1 is the maximum; inactive = score below 0.9)
Summary of the method: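 RUES2-GLR human pluripotent cells differentiated 48 h with two 24-h-interval chemical exposures (1 nM - 200 uM, 10 points); fixed, nuclear-stained, imaged. Bra+ cell percentage (intensity 5x BMAD above pluripotent control median) fitted relative to 0.2% DMSO.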

[16] = CCTE_Deisenroth_DEVTOX-GLR_legacy_CellCount: (Legacy) Viability Assessment in CCTE's DevTox GLR-Endo Assay, Deisenroth Lab (AID 2284331; active = hit-call score of the fitted dose curve at least 0.9, where 1 is the maximum; inactive = score below 0.9); details: actives raise or lower the signal
Summary of the method: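 Seed RUES2-GLR 24 h; differentiate 48 h, dosing at 0 and 24 h; fix, stain nuclei; image 5 fields/well; count nuclei. Conc. 1 nM - 200 uM, single technical replicate, n=4 experiments; bidirectional fit vs 0.2% DMSO.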

[17] = tested on: SRY-box transcription factor 17 (SOX17) Protein Expression, Deisenroth Lab, SOX17 (gene 64321); assay: CCTE_Deisenroth_DEVTOX-GLR_legacy_Sox17: (Legacy) CCTE's DevTox GLR-Endo Assay Evaluation of SRY-box transcription factor 17 (SOX17) Protein Expression, Deisenroth Lab (AID 2284341; active = hit-call score of the fitted dose curve at least 0.9, where 1 is the maximum; inactive = score below 0.9); details: actives raise or lower the signal
Summary of the method: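 Using the RUES2-GLR line, compounds are tested as 10-point series during 48-h defined-media differentiation. Sox17 reporter fluorescence per cell determines positivity; endpoint is percentage positive, analysed bidirectionally versus DMSO baseline.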

[18] = tested on: SRY-box transcription factor 2 (SOX2) Protein Expression, Deisenroth Lab, SOX2 (gene 6657); assay: CCTE_Deisenroth_DEVTOX-GLR_legacy_Sox2: (Legacy) CCTE's DevTox GLR-Endo Assay Evaluation of SRY-box transcription factor 2 (SOX2) Protein Expression, Deisenroth Lab (AID 2284346; active = hit-call score of the fitted dose curve at least 0.9, where 1 is the maximum; inactive = score below 0.9)
Summary of the method: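 RUES2-GLR human pluripotent cells seeded 24 h, then differentiated 48 h in defined media with two chemical doses 24 h apart (10-point, 1 nM–200 uM). Fixed, nuclear-stained, imaged; % Sox2+ cells (>5x BMAD over endoderm control median), DMSO-subtracted, fitted upward.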

[19] = tested on: SRY-box transcription factor 2 (SOX2) Protein Expression, Deisenroth Lab, SOX2 (gene 6657); assay: CCTE_Deisenroth_DEVTOX-GLR_Endo_SOX2: CCTE's DevTox GLR-Endo Assay Evaluation of SRY-box transcription factor 2 (SOX2) Protein Expression, Deisenroth Lab (AID 2284412)
Summary of the method: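 RUES2-GLR human pluripotent cells were seeded 24 h, then differentiated 48 h with two chemical exposures 24 h apart. Cells were fixed, nuclei stained and imaged by high-content microscopy. Endpoint is %SOX2+ cells over cell count, minus 0.2% DMSO control; 10-point series 1 nM–200 uM.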

[20] = tested on: SRY-box transcription factor 17 (SOX17) Protein Expression, Deisenroth Lab, SOX17 (gene 64321); assay: CCTE_Deisenroth_DEVTOX-GLR_Endo_SOX17: CCTE's DevTox GLR-Endo Assay Evaluation of SRY-box transcription factor 17 (SOX17) Protein Expression, Deisenroth Lab (AID 2284413; active = hit-call score of the fitted dose curve at least 0.9, where 1 is the maximum; inactive = score below 0.9)
Summary of the method: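 Endpoint: % change in SOX17+ fraction (SOX17+ cells / cell count) vs 0.2% DMSO solvent control. RUES2-GLR reporter cells, 48 h endoderm differentiation, two doses at 24 h intervals, high-content fluorescence imaging, 5 fields/well.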

[21] = tested on: Brachyury (BRA) Protein Expression, TBXT (gene 6862); assay: CCTE_Deisenroth_DEVTOX-GLR_Endo_BRA: CCTE's DevTox GLR-Endo Assay Evaluation of Brachyury (BRA) Protein Expression, Deisenroth Lab (AID 2284417; active = hit-call score of the fitted dose curve at least 0.9, where 1 is the maximum; inactive = score below 0.9)
Summary of the method: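 Percent BRA+ (mesoderm) RUES2-GLR cells after 48 h differentiation with two exposures, 1 nM - 200 uM; 0.2% DMSO control subtracted.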

[22] = CCTE_Deisenroth_DEVTOX-GLR_Endo_CellCount: Viability Assessment in CCTE's DevTox GLR-Endo Assay, Deisenroth Lab (AID 2284420; active = hit-call score of the fitted dose curve at least 0.9, where 1 is the maximum; inactive = score below 0.9)
Summary of the method: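 Measured 48 h after dosing: fluorescent nuclei counted by imaging in human RUES2-GLR cells under defined differentiation media, tested at 1 nM - 200 uM. Values are percent cell-count change relative to 0.2% DMSO.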

[23] = tested on: SRY-box transcription factor 2 (SOX2) Protein Expression, Deisenroth Lab, SOX2 (gene 6657); assay: CCTE_Deisenroth_DEVTOX-GLR_Pluri_SOX2: CCTE's DevTox GLR-Pluri Assay Evaluation of SRY-box transcription factor 2 (SOX2) Protein Expression, Deisenroth Lab (AID 2284428; active = hit-call score of the fitted dose curve at least 0.9, where 1 is the maximum; inactive = score below 0.9)
Summary of the method: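 Percent SOX2+ RUES2-GLR cells, determined by fluorescence microscopy after 48 h and two 24-h-interval chemical exposures spanning 1 nM–200 uM, served as the endpoint. Values are expressed relative to 0.2% DMSO; total cell counts assessed viability.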

[24] = tested on: Brachyury (BRA) Protein Expression, Deisenroth Lab, TBXT (gene 6862); assay: CCTE_Deisenroth_DEVTOX-GLR_Pluri_BRA: CCTE's DevTox GLR-Pluri Assay Evaluation of Brachyury (BRA) Protein Expression, Deisenroth Lab (AID 2284429)
Summary of the method: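 Human pluripotent RUES2-GLR cells, seeded 24 h, were differentiated 48 h in defined media with two chemical doses at 24-h intervals (10-point, 1 nM - 200 uM). Readout: percent BRA+ cells by fluorescent reporter imaging, minus 0.2% DMSO control.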

[25] = CCTE_Deisenroth_DEVTOX-GLR_Pluri_CellCount: Viability Assessment in CCTE's DevTox GLR-Pluri Assay Evaluation of Total Cell Counts, Deisenroth Lab (AID 2284430; active = hit-call score of the fitted dose curve at least 0.9, where 1 is the maximum; inactive = score below 0.9)
Summary of the method: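 RUES2-GLR human pluripotent cells, seeded 24 h, then differentiated 48 h with two chemical exposures 24 h apart; 10-point series 1 nM - 200 uM. Fixed, nuclear-stained, imaged (5 fields/well); nuclei count as % change vs 0.2% DMSO.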

Measured: AC50

C[C@]12C=CC(=O)C=C1[C@@H](F)C[C@@H]1[C@@H]2[C@@H](O)C[C@@]2(C)[C@H]1CC[C@]2(O)C(=O)CO
active: [3] 37.3 µM | [4] 43.5 µM
inactive: [1] | [2] | [5] | [6] | [7] | [8] | [9] | [10] | [11] | [12]

CCN(CC)CCNC(=O)c1c(C)[nH]c(/C=C2\C(=O)Nc3ccc(F)cc32)c1C
inactive: [1] | [2] | [3] | [4] | [6] | [7]
active: [5] 17.7 µM | [8] 37.1 µM | [13] 8.81 µM | [14] 12.8 µM | [15] 6.88 µM | [16] 1.63 µM | [17] 0.623 µM | [18] 0.621 µM | [19] 2.5 µM | [20] 0.616 µM | [21] 0.826 µM | [22] 1.62 µM | [23] 0.432 µM | [24] 0.264 µM | [25] 1.23 µM
